# Compound activity: PubChem BioAssay, The Scripps Research Institute Molecular Screening Center
# MOR-DOR inv ag: inverse agonists of MOR-DOR heterodimerization, primary screen, cell-based, luminescence; Mu-type opioid receptor (Homo sapiens) + Delta-type opioid receptor (Homo sapiens), …; cell-based MOR-DOR heterodimer luminescence, inverse agonism; inhibition, % at 9.3 µM; 340,000 tested, 0.21% active; in the data active = inhibition above about 22%, passing the limit was not always enough
# OPRM1-OPRD1 ag: agonists of OPRM1-OPRD1 heterodimerization, primary screen, cell-based, luminescence; Mu-type opioid receptor (Homo sapiens) + Delta-type opioid receptor (Homo sapiens), …; AID 504326, 2011; cells; 340,000 tested, 0.3% active; activation, % at 9.3 µM; in the data active = activation above about 18%
# HTR5A ag ctr: HTR5A agonists in luminescence cell assay, primary screen, counter-screen for OPRM1-OPRD1 heterodimer agonist project, full-deck HTS. 340,000 tested, 0.61% active. 5-hydroxytryptamine receptor 5A (Homo sapiens), P47898. cell-based. AID 504692, 2011. activation, % at 9.3 µM; in the data active = activation mostly above about 9.5%, no sharp cut-off; inactive = mostly below about 7.6%
# Target sequence (P47898 whole entry, looked up): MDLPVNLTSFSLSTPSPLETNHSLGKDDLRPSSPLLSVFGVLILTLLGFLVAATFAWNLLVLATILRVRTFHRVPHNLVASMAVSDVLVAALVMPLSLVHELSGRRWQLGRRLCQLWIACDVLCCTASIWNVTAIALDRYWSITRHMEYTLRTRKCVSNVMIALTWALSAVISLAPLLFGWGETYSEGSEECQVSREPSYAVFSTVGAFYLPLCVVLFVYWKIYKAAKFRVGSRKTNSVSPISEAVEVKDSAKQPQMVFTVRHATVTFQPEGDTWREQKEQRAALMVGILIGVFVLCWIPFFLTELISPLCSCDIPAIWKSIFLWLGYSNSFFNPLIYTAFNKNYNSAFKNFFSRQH
# HTR5A inv ctr: HTR5A inverse agonists in luminescence cell assay, primary screen, counter-screen for OPRM1-OPRD1 heterodimer inverse agonist project, full-deck HTS. 5-hydroxytryptamine receptor 5A (Homo sapiens), P47898. 340,000 tested, 0.083% active. inhibition, % at 9.3 µM. HTR5A cell line, inverse agonism. AID 504634, 2011; in the data active = inhibition mostly above about 23%, no sharp cut-off; inactive = mostly below about 18%
# OPRM1-D1 inv cf: inverse agonists of MOR-DOR heterodimerization, confirmation, cell-based, luminescence. shares compounds with MOR-DOR inv ag. cells expressing OPRM1/OPRD1 heterodimer. inhibition, % at 9.3 µM. 580 tested, 20% active; in the data active = inhibition above about 32%
# HTR5A inv ctr2: HTR5A inverse agonists, counter-screen for OPRM1-OPRD1 inverse agonist project, cell-based, luminescence | HTR5A-expressing cells, inverse agonism | shares compounds with MOR-DOR inv ag | AID 504914, 2011 | inhibition, % at 9.3 µM | 580 tested, under 10 active; call rule not given here
# Hits are given with their value; n = inactive; x = no result shown. Compounds with a hit are over-represented: about 1.1% of the library has one in this group of screens.
SMILES,MOR-DOR inv ag,OPRM1-OPRD1 ag,HTR5A ag ctr,HTR5A inv ctr,OPRM1-D1 inv cf,HTR5A inv ctr2
CN(C)CC(=O)c1ccc(-c2ccccc2)cc1,34,n,n,n,n,n
COc1cccc(C(=O)OCC(=O)c2ccc(S(=O)(=O)N3CCCCC3)cc2)c1OC,30,n,n,n,n,n
Cn1cnc([N+](=O)[O-])c1Sc1ncccc1N,46,n,n,29,n,n
COc1ccc(S(=O)(=O)Nc2c(C)n(C)n(-c3ccccc3)c2=O)c(Cl)c1Cl,31,n,n,n,n,n
Cc1c(C(=O)NC(=S)Nc2cccnc2)cccc1[N+](=O)[O-],35,n,n,n,n,n
COc1ccc(Cl)cc1NC(=O)CCN1C(=O)C2C3C=CC(C4CC34)C2C1=O (configuration not stated),n,n,n,n,x,x
COc1cccc(/C=C/C(=O)OCC(=O)c2ccc(S(=O)(=O)N3CCCCC3)cc2)c1OC,31,n,n,n,n,n
N#Cc1cnn2c(-c3cccc([N+](=O)[O-])c3)ccnc12,n,n,n,n,x,x
Cc1ccc(C(=O)COC(=O)CNC(=O)Cc2ccccc2)cc1[N+](=O)[O-],57,n,n,n,n,n
O=C(CCC(=O)OCC(=O)c1cccc([N+](=O)[O-])c1)NC1CCCCC1,62,n,n,n,n,n
N#Cc1nc(Nc2cc(F)cc(F)c2)c2ncn(CC(F)F)c2n1,n,n,n,n,x,x
Cc1ccc(C(=O)COC(=O)CCC(=O)Nc2cc(Cl)ccc2Cl)cc1[N+](=O)[O-],52,n,n,n,36,n
Cc1ccc(SCC(=O)OCC(=O)N(CC(C)C)C2CCS(=O)(=O)C2)cc1C (configuration not stated),24,n,n,n,n,n
CCOC(=O)[C@@H]1[C@H]2COc3ccc(Br)cc3[C@H]2N2C(=O)N(c3cccc(Cl)c3)C(=O)[C@]12C,n,n,n,n,x,x
COc1ccc(C2N=C(c3ccccc3)C(C)(C)N2O)cc1 (configuration not stated),43,n,n,n,n,n
CC1CN(Cc2ccccc2)C(=O)NC1=O (configuration not stated),n,n,n,n,x,x
CCOc1ccc(NC(=S)NC(=O)c2c(Cl)cnn2CC)c([N+](=O)[O-])c1,n,n,n,n,x,x
O=C(CCN1C(=O)C2C3CCC(C3)C2C1=O)OCC(=O)c1cccc([N+](=O)[O-])c1 (configuration not stated),62,n,n,n,n,n
Cc1cnc(NC(=O)[C@H](C)N2C(=O)C3CCCCC3C2=O)s1 (some centres not stated),n,n,n,n,x,x
O=C(COC(=O)CN1C(=O)c2ccccc2C1=O)Nc1ccccc1[N+](=O)[O-],n,n,n,n,x,x
O=C(CCNC(=O)c1ccco1)Nc1ccc(Cl)cc1,n,n,n,n,x,x
Cc1ccc(NS(=O)(=O)c2cc(C(=O)NCCCN(C)C)ccc2Cl)cc1Cl,n,n,n,n,x,x
O=C(N[C@H]1/C=C\[C@@H](O)CCCC1)OCc1ccccc1,n,n,n,n,x,x
O=C(CN1C(=O)C2C3CC(C(Br)C3Br)C2C1=O)OCC(=O)c1cccc([N+](=O)[O-])c1 (configuration not stated),61,n,n,n,38,n
CC(=O)Nc1cccc(C(=O)OCC(=O)c2ccc(S(=O)(=O)N3CCCCC3)cc2)c1,47,n,n,n,49,n
SMILES,MOR-DOR inv ag,OPRM1-OPRD1 ag,HTR5A ag ctr,HTR5A inv ctr,OPRM1-D1 inv cf,HTR5A inv ctr2
O=C(CN1C(=O)C2CC=CCC2C1=O)OCC(=O)c1ccc(Cl)c([N+](=O)[O-])c1 (configuration not stated),89,n,n,38,59,n
CC(=O)c1ccc(NC(=O)CNCC(c2ccccc2)N(C)C)cc1 (configuration not stated),n,n,n,n,x,x
CCN(CC)Cc1c(O)ccc2occ(C(=O)c3ccccc3)c12,n,n,n,n,x,x
O=C(CCC(=O)OCC(=O)c1cccc([N+](=O)[O-])c1)Nc1ccccc1Cl,77,n,n,n,n,n
Cc1occc1C(=O)N/N=C/c1ccc(OCc2ccccc2)cc1,n,n,n,n,x,x
CC(=O)Nc1ccc(NC(=O)CCC(=O)OCC(=O)c2cccc([N+](=O)[O-])c2)cc1,71,n,n,n,n,n
COc1ccccc1NC(=O)CCC(=O)OCC(=O)c1ccc(C)c([N+](=O)[O-])c1,53,n,n,n,n,n
O=C(COC(=O)c1ccccc1)c1ccc(S(=O)(=O)N2CCCCC2)cc1,46,n,n,n,32,n
Cc1cccc(NC(=O)c2nc[nH]c2C(=O)N2CCC(C)CC2)c1,n,n,n,n,x,x
CC1CC(C)C(=O)C(C(CC2CC(=O)NC(=O)C2)OC(=O)CC(=O)c2ccccc2)C1 (configuration not stated),n,n,n,n,x,x
CCCC(=O)OCCNc1cc(Sc2nc3ccccc3[nH]2)c2nonc2c1[N+](=O)[O-],35,n,n,n,n,n
CC(=O)OCC(=O)C1CCC2C3CC=C4CC(O)CCC4(C)C3CCC12C (configuration not stated),n,n,n,n,x,x
COc1cc(NC(=O)COC(=O)CNC(=O)C2CCCCC2)cc(OC)c1,n,n,n,n,x,x
Cc1nc(-n2[nH]c3c(c2=O)CCCC3)[nH]c(=O)c1Cc1ccccc1,37,n,n,n,n,n
CCCC(=O)Nn1cnc2c(c1=O)C1(CCCC1)Cc1ccccc1-2,n,n,n,n,x,x
Cc1ccc2sc(N(CCCN(C)C)C(=O)c3ccc(S(=O)(=O)N4CCOCC4)cc3)nc2c1C,n,n,n,n,x,x
COC(=O)c1cc(COC(=O)c2nc3nccc(C)n3n2)oc1C,n,n,n,n,x,x
CCc1ccc(C(C)NC(=O)c2ccc3c(c2)OCO3)cc1 (configuration not stated),n,n,n,n,x,x
O=C(CC(O)(CC(=O)OCc1ccccc1)C(=O)OCc1ccccc1)OCc1ccccc1,n,n,n,n,x,x
O=C(c1cc(C2CC2)nn1-c1ccccc1)N1CCN(S(=O)(=O)c2cccc(F)c2)CC1,n,n,n,n,x,x
Cc1ccc(C(=O)OCC(=O)c2ccc(S(=O)(=O)N3CCCCC3)cc2)o1,52,n,n,n,n,n
N#C/C(=C1/C(=O)Nc2ccc(Br)cc21)c1ccccn1,49,n,n,n,n,n
COc1ccccc1OCC(=O)Nc1cc2c(cc1C(=O)O)OCCCO2,n,n,n,n,x,x
Oc1c(C(c2cccs2)N2CCOCC2)sc2ncnn12 (configuration not stated),n,n,n,n,x,x
Cc1ccc(C(=O)COC(=O)CNC(=O)c2ccc(Br)o2)cc1[N+](=O)[O-],54,n,n,n,n,n
CC(C)(C)c1cc(C(=O)NCC(=O)OCC(=O)c2cccc([N+](=O)[O-])c2)cc(C(C)(C)C)c1,46,n,n,n,37,52
